Assay [1] is described as follows: HepG2 liver cancer cell viability effects, profiling panel, resazurin fluorescence, 24 h, PK04 Diversity Set (AID 1172). Also: test concentration not given here. The conditions noted are these: higher = more signal. A general note: Resazurin is reduced to fluorescent resorufin, in cell work by metabolically active cells.
Assay [2] in a line: basal S. cerevisiae growth modulation, no modifier, primary screen, OD600, strain BY4716, 24 h, basal condition (AID 1173). Conditions: OD600, 24 h, higher = more signal, called active from +8 up or from −8 down.
The nature of assay [3]: MM1S myeloma cell viability, profiling panel, resazurin fluorescence, basal, 24 h, PK04 Diversity Set (AID 1174).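 Also: MM1S multiple myeloma cell line; test concentration not given here.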 The conditions noted are these: higher = more signal, called active from +8 up or from −8 down.
In assay [4] the target is Dihydroorotate dehydrogenase (quinone), mitochondrial (Plasmodium falciparum (isolate 3D7)) (UniProt Q08210). In words: PfDHODH enzyme inhibitors, primary screen, biochemical, C-terminal His tag, absorbance 600 nm (AID 1175).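 Also: recombinant parasite enzyme with a five histidine tag at its C terminus; test concentration not given here.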 The conditions noted are these: DCIP absorbance 600 nm, higher = more signal, called active from +8 up or from −8 down.
Chain of Dihydroorotate dehydrogenase (quinone), mitochondrial (Plasmodium falciparum (isolate 3D7)) (Q08210 whole entry, looked up): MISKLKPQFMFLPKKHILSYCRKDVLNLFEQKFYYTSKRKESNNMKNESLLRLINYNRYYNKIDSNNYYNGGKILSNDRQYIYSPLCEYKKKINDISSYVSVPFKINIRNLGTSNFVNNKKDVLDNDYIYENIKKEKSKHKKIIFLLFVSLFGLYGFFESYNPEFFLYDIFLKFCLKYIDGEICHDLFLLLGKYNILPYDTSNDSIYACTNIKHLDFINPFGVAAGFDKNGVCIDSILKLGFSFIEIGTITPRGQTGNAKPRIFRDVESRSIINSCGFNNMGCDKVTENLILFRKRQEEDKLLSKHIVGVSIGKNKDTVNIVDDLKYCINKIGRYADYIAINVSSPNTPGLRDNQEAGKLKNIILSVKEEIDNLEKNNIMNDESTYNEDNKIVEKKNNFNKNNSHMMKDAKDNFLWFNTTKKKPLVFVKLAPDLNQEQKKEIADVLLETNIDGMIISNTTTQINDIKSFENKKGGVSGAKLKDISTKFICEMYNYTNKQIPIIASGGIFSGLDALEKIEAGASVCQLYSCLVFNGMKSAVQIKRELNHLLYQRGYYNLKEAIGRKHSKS
Assay [5] is described as follows: P. aeruginosa biofilm formation inhibitors, primary screen, strain PAO1, LB-PBS medium, absorbance 600 nm (AID 1176). Also: test concentration not given here. Conditions: P. aeruginosa PAO1 growth/biofilm, A600, 12 h; higher = more signal.
Assay [6] in a line: S. cerevisiae RM11-1a growth modifiers, primary screen, strain RM11-1a, OD600, basal, 24 h (AID 1177).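 Also: cultures grown under basal conditions with no added stressor; test concentration not given here.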 The conditions noted are these: OD600, 24 h, higher = more signal, called active from +8 up or from −8 down.
The nature of assay [7]: E. coli acrAB mutant growth effects, primary screen, E. coli filamentation inducers, strain DRC39, OD650, 24 h (AID 1178).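 Also: growth measured as culture turbidity by optical density at 650 nm; test concentration not given here.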 Conditions: higher = more signal, called active from +8 up or from −8 down.
Assay [8] in a line: E. coli acrAB mutant growth effects, primary screen, E. coli filamentation inducers, strain DRC39, OD650, 48 h (AID 1179).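 Also: screen aims at cell division blockers that make cells filament.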 Conditions: E. coli DRC39 delta-acrAB growth, higher = more signal, called active from +8 up or from −8 down.
Assay [9] in a line: RPMI8226 myeloma cell viability, profiling panel, resazurin fluorescence, basal, 24 h, PK04 Diversity Set (AID 1180).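 Also: RPMI8826 multiple myeloma cell line at 5000 cells per well; test concentration not given here.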 The conditions noted are these: higher = more signal.
The target of assay [10] is E3 ubiquitin-protein ligase XIAP (Homo sapiens) (UniProt P98170). The experiment in a line: XIAP binders, primary screen, biophysical, small-molecule microarray, fluorescence 635 nm (AID 1181).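 Also: score merges 667 nm emission and signal to noise over triplicate slides.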 The conditions noted are these: small-molecule microarray binding, higher = more signal.
Chain of E3 ubiquitin-protein ligase XIAP (Homo sapiens) (P98170 whole entry, looked up): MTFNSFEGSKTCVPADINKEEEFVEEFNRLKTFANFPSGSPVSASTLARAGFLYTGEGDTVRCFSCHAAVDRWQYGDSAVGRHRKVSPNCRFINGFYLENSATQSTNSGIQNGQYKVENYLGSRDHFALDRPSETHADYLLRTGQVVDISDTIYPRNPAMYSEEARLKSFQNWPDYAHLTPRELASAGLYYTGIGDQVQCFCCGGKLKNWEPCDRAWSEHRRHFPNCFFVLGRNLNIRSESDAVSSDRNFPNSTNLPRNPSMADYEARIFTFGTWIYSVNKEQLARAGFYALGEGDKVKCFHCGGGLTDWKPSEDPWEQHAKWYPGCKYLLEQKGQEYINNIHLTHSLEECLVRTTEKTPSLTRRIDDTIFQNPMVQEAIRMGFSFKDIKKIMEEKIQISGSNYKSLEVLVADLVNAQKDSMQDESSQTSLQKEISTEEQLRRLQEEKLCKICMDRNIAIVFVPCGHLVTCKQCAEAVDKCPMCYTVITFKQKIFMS

Twelve molecules from PubChem BioAssay can be followed below.

Molecules are shown by their SMILES. Calls of active or inactive are those of the source. Unless noted, no rule for the calls is given here.

Consider `O=C1OCCC/C=C\[C@H]2OC34C=CCN(c5ccc6ccccc6c5)C(=O)[C@H]3N(CCCCCO)C(=O)[C@@H]4C12` (stereo not given in full), for which the z-score is 0.0877 in assay [1]; -0.801 (inactive) in assay [2]; -0.377 (inactive) in assay [3]; -0.649 (inactive) in assay [5]; -0.878 (inactive) in assay [6]; 0.352 (inactive) in [7]. The results for the z-score in [8] and in assay [9] were -0.005 (inactive) and 0.408, respectively. The results for the composite z-score in [4] and in assay [10] were -0.338 (inactive) and -0.0541, respectively.

As for `CC(C)(C)OC(=O)CC[C@@]1(C(=O)N2CCCCC2)N=C(c2ccc(OCCCO)cc2)O[C@@H]1c1ccccc1`, the z-score is 0.426 in [1]; -0.563 (inactive) in [2]; -0.76 (inactive) in assay [3]; 0.935 (inactive) in assay [5]; 0.262 (inactive) in [6]; -0.174 (inactive) in [7]. In addition, the z-score is -1.53 (inactive) in assay [8] and 0.0487 in [9]. In addition, the composite z-score in assay [4] is -0.159 (inactive); in assay [10] it was 0.138.

With `C=CCOC(=O)[C@H]1[C@@H]2C(=O)O[C@@H](c3ccccc3)[C@@H](c3ccccc3)N2[C@@H](c2ccc(OCCOC(=O)[C@@H]3C[C@@H]4C(=O)N5CCC[C@H]5C(=O)N4[C@@H]3c3cccc(OCCO)c3)cc2)[C@]12C(=O)Nc1ccc(I)cc12`, the z-score was -0.536 in [1]; 0.509 (inactive) in assay [2]; -0.424 (inactive) in assay [3]; 3.85 (inactive) in assay [5]; 1.29 (inactive) in [6]; 0.021 (inactive) in assay [7]. The results for the z-score in [8] and in [9] were -0.0471 (inactive) and -0.442, respectively. The values for the composite z-score in assay [4] and in assay [10] were -0.49 (inactive) and -0.0203, respectively.

Regarding `COC(=O)[C@@]1(Cc2ccccc2)[C@H]2c3cc(C(=O)N(C)C)n(Cc4ccc(OC)c(OC)c4)c3C[C@H]2CN1C(=O)c1ccccc1`, the z-score in [1] was -0.872; in assay [2], 0.721 (inactive); in assay [3] it was -0.799 (inactive); in assay [5], 0.302 (inactive); in assay [6], 0.358 (inactive); in [7], -0.874 (inactive). In addition, the z-score was -0.695 (inactive) in assay [8] and -2.19 in assay [9]. The composite z-score in [4] is -0.831 (inactive); in assay [10] it was -0.289.

On to `Cc1c(NC(=O)/C(C#N)=C/c2cccc([N+](=O)[O-])c2)c(=O)n(-c2ccccc2)n1C`, for which the z-score was 0.131 in [1]; -0.701 (inactive) in assay [2]; -1.34 (inactive) in assay [3]; 0.972 (inactive) in assay [5]; -2.91 (inactive) in [6]; 1.48 (inactive) in assay [7]. In addition, the z-score in assay [8] was 0.837 (inactive); in assay [9] it was 0.246. Further, the values for the composite z-score in [4] and in [10] were -2.58 (inactive) and 0.248, respectively.

As for `CCCNC(=O)[C@@H]1c2ccccc2C(=O)N(Cc2ccccc2OC)[C@H]1c1ccc(CO)cc1`, the z-score in assay [1] was -0.314; in assay [2] it was -0.42 (inactive); in assay [3], -1.32 (inactive); in assay [5], -0.0933 (inactive); in assay [6], 0.262 (inactive); in [7] it was 0.324 (inactive). The z-score in assay [8] was 0.285 (inactive); in assay [9], -0.694. The values for the composite z-score in assay [4] and in assay [10] were -0.486 (inactive) and -0.113, respectively.

On to `[N-]=[N+]=Nc1ccccc1C[C@@]1(C(=O)N2CCCCC2)N=C(c2ccc(OCCCO)cc2)O[C@@H]1c1ccccc1N=[N+]=[N-]`, for which the z-score in [1] was -0.45; in assay [2], -0.893 (inactive); in assay [3], -2.09 (inactive); in assay [5], 0.578 (inactive); in assay [6], 1.48 (inactive); in [7] it was 0.472 (inactive). For the same molecule, the values for the z-score in assay [8] and in [9] were 0.208 (inactive) and -3.1, respectively. Besides, the values for the composite z-score in assay [4] and in [10] were -0.0853 (inactive) and -0.0102, respectively.

Consider `NCCCCCNC(=O)[C@H]1C[C@H]2C(=O)N3CCC[C@H]3C(=O)N2[C@H]1c1ccc(O)cc1`, for which the z-score was -0.0962 in [1]; -0.0403 (inactive) in [2]; -0.225 (inactive) in assay [3]; 0.174 (inactive) in assay [5]; -0.835 (inactive) in [6]; -0.363 (inactive) in assay [7]. In addition, the z-score is -0.39 (inactive) in assay [8] and -0.485 in [9]. Further, the composite z-score is -0.572 (inactive) in assay [4] and 0.247 in assay [10].

As to `NC(=O)NCC#Cc1ccc2c(c1)[C@]1(C(=O)N2)[C@H](C(=O)O)[C@H]2C(=O)O[C@H](c3ccccc3)[C@H](c3ccccc3)N2[C@@H]1c1ccc(O)cc1`, the z-score was 0.891 in assay [1]; -0.0841 (inactive) in [2]; 0.587 (inactive) in assay [3]; 0.393 (inactive) in assay [5]; 0.0591 (inactive) in assay [6]; -0.131 (inactive) in [7]. Moreover, the results for the z-score in assay [8] and in assay [9] were -0.0796 (inactive) and 0.902, respectively. The figures for the composite z-score in [4] and in assay [10] were -1.63 (inactive) and 0.0043, respectively.

As for `COCCOC(=O)N1C(=O)[C@@]2(c3cc(C#Cc4ccc(OC)cc4)ccc31)[C@H](c1ccc(O)cc1)N1[C@H](c3ccccc3)[C@H](c3ccccc3)OC(=O)[C@H]1[C@@H]2C(=O)Nc1nc2ccccc2s1`, the z-score in [1] is -0.719; in assay [2] it was -0.442 (inactive); in [3] it was -0.72 (inactive); in assay [5], 0.819 (inactive); in assay [6] it was 0.363 (inactive); in [7], -0.184 (inactive). The z-score in [8] was -0.0404 (inactive); in assay [9] it was -0.61. Besides, the results for the composite z-score in assay [4] and in assay [10] were -0.455 (inactive) and 0.0345, respectively.

As to `COCCOC(=O)N1C(=O)[C@@]2(c3cc(C#CC4=CCCCC4)ccc31)[C@H](C(N)=O)[C@H]1C(=O)O[C@H](c3ccccc3)[C@H](c3ccccc3)N1[C@@H]2c1ccc(O)cc1`, the z-score was -0.495 in [1]; -0.268 (inactive) in assay [2]; -2.03 (inactive) in [3]; 1.37 (inactive) in [5]; -1.07 (inactive) in [6]; 0.273 (inactive) in assay [7]. Further, the z-score in assay [8] is 1.03 (inactive); in [9], -4.15. The composite z-score in [4] was -1.37 (inactive); in assay [10] it was -0.223.

Regarding `C=C(CCCC)/C(=C/C[C@H](OC(=O)c1ccncc1)c1ccc(OCCO)cc1)c1cc(C(=O)OC)ccc1OC`, the z-score in [1] was -0.113; in [2], 0.409 (inactive); in assay [3], -0.266 (inactive); in assay [5], -0.693 (inactive); in [6] it was 0.395 (inactive); in [7], -0.981 (inactive). Also, the z-score in assay [8] is -0.581 (inactive); in assay [9], -0.691. The composite z-score in assay [4] was -4.01 (inactive); in [10], 0.22.
